# Measured values taken from ChEMBL document CHEMBL1961873, “Compounds: GSK PKIS; Assays: Nanosyn kinase panel” (2012).
# What was measured:
# [1] = target: T1, Inhibitor of nuclear factor kappa-B kinase subunit epsilon (Homo sapiens) (UniProt Q14164); conditions: at 1 µM;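 note: reported values are averaged percent inhibition figures against human IKKε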
# T1 sequence (whole entry): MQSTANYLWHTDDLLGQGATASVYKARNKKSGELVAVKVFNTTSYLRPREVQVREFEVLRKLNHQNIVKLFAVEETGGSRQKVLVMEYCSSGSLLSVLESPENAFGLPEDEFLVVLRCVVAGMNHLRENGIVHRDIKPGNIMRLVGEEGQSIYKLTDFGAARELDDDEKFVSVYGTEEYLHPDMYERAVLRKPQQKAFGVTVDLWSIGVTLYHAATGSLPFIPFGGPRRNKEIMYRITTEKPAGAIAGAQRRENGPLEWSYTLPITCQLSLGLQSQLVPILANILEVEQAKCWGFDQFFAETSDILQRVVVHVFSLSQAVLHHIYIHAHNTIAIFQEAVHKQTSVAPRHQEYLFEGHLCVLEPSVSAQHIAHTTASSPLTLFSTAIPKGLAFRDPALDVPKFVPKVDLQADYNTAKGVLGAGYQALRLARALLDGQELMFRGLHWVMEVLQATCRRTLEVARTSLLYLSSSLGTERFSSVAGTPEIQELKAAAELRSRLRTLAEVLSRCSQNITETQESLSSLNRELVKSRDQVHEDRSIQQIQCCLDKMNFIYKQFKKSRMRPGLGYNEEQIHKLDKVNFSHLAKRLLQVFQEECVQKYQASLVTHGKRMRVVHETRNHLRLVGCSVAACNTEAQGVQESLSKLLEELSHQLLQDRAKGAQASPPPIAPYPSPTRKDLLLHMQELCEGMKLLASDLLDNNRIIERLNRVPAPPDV
# [2] = target: T2, Serine/threonine-protein kinase Nek1 (Homo sapiens) (UniProt Q96PY6); conditions: at 0.1 µM
# T2 sequence (whole entry): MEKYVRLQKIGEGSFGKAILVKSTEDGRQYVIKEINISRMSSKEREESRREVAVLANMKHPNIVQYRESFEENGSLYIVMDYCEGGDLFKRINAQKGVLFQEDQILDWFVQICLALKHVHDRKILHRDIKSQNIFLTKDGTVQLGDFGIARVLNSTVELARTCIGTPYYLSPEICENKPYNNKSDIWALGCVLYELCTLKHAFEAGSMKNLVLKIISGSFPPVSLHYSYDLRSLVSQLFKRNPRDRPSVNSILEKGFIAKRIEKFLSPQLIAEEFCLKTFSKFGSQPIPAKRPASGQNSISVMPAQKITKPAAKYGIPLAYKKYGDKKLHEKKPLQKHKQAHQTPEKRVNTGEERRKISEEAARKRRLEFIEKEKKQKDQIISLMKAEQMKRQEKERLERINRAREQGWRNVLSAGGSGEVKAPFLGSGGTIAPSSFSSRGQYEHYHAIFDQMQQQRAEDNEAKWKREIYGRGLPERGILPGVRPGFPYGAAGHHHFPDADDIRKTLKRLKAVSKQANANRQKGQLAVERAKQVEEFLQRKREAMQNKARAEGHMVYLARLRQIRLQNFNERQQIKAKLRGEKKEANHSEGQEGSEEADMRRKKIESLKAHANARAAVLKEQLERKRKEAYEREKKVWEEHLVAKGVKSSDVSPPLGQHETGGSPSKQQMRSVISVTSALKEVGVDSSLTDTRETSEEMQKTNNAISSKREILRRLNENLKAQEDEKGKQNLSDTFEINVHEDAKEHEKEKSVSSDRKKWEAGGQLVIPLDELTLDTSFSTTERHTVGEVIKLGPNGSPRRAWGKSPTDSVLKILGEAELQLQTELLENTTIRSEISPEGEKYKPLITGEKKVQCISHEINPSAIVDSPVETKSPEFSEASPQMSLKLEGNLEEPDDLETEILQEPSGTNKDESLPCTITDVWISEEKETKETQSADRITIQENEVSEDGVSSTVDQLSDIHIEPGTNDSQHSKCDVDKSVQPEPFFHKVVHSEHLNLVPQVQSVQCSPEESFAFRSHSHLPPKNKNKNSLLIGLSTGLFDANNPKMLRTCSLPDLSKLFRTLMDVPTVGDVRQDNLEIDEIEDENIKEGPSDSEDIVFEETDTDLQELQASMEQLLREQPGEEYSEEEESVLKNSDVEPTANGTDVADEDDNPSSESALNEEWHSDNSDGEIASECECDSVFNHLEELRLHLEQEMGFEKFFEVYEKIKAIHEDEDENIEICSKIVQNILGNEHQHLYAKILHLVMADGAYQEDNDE
# [3] = target: T2, Serine/threonine-protein kinase Nek1 (Homo sapiens); conditions: at 1 µM
# [4] = target: T3, Serine/threonine-protein kinase Nek2 (Homo sapiens) (UniProt P51955); conditions: at 0.1 µM
# T3 sequence (whole entry): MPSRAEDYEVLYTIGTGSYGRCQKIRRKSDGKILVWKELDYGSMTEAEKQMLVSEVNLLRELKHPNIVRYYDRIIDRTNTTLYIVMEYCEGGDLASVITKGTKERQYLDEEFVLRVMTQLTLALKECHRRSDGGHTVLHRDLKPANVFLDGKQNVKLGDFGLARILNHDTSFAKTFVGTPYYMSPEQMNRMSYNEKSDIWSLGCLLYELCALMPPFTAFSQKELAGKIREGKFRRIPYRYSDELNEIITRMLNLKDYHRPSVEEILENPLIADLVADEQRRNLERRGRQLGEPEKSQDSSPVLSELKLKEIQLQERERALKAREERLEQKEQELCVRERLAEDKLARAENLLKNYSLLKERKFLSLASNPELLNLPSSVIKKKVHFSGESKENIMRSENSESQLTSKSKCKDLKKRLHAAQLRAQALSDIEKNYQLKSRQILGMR
# [5] = target: T3, Serine/threonine-protein kinase Nek2 (Homo sapiens); conditions: at 1 µM
# [6] = target: Serine/threonine-protein kinase Nek6 (Homo sapiens) (UniProt Q9HC98); conditions: at 0.1 µM
# Serine/threonine-protein kinase Nek6 (Homo sapiens), sequence (Q9HC98 whole entry): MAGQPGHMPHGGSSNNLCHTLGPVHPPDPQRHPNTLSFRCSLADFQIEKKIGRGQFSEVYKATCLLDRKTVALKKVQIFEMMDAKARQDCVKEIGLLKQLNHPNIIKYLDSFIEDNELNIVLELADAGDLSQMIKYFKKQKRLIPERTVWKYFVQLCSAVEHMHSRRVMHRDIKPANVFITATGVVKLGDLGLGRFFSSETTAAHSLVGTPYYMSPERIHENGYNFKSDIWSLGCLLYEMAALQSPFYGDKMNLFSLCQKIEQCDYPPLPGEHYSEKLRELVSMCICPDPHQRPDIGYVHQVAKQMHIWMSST
# [7] = target: Serine/threonine-protein kinase Nek6 (Homo sapiens) (UniProt Q9HC98); conditions: at 1 µM
# [8] = target: Serine/threonine-protein kinase Nek7 (Homo sapiens) (UniProt Q8TDX7); conditions: at 0.1 µM
# Serine/threonine-protein kinase Nek7 (Homo sapiens), sequence (Q8TDX7 whole entry, looked up): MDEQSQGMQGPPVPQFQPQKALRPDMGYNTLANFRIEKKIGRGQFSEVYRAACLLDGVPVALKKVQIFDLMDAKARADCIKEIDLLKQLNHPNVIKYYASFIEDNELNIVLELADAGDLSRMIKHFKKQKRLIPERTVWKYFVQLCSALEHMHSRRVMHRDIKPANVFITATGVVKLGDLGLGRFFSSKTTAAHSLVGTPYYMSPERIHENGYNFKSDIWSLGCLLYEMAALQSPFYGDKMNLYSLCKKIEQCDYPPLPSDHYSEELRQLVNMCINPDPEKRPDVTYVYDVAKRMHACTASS
# [9] = target: Serine/threonine-protein kinase Nek7 (Homo sapiens) (UniProt Q8TDX7); conditions: at 1 µM
# [10] = target: T4, Serine/threonine-protein kinase Nek9 (Homo sapiens) (UniProt Q8TD19); conditions: at 0.1 µM;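 note: reported value is the mean percent inhibition of NEK9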
# T4 sequence (whole entry): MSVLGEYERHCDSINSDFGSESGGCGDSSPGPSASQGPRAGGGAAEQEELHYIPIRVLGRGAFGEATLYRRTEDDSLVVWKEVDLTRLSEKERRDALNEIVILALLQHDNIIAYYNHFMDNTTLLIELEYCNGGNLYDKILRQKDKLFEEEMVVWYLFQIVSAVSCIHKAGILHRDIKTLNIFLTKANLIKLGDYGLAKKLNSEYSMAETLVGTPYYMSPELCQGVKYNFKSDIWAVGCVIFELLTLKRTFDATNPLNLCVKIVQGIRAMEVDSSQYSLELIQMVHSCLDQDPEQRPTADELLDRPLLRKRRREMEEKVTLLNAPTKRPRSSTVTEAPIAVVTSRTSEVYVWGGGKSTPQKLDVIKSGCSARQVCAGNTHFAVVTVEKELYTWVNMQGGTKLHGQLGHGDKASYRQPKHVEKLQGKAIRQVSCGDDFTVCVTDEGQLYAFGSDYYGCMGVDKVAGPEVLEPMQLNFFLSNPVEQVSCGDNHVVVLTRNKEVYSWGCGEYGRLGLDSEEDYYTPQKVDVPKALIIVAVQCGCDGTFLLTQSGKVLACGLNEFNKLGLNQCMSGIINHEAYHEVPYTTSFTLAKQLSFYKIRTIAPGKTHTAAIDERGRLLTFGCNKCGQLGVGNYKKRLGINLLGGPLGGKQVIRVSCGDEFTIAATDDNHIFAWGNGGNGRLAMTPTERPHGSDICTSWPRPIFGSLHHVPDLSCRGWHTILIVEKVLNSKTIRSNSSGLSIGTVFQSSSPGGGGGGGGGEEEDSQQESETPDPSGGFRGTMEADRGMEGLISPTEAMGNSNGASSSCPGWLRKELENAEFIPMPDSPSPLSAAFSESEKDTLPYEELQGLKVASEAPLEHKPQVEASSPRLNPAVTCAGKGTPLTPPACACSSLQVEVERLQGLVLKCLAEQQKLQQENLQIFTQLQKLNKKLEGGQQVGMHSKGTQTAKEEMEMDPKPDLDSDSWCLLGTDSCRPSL
SMILES,inhibition [1] [%],inhibition [2] [%],inhibition [3] [%],inhibition [4] [%],inhibition [5] [%],inhibition [6] [%],inhibition [7] [%],inhibition [8] [%],inhibition [9] [%],inhibition [10] [%]
NS(=O)(=O)c1ccc(-c2ccc3c(NC(=O)C4CC4)n[nH]c3c2)cc1,3.02,1.11,1.6,3.54,2.84,1.03,0.35,2.6,1.74,5.05
CCn1c(-c2nonc2N)nc2c(C#CC(C)(C)O)nc(O[C@@H](CN)c3ccccc3)cc21,98.9,1.61,17.2,5.29,33.5,0.93,-0.92,1.12,0.58,3.66
COc1cc2c(cc1Nc1nc(Nc3ccsc3C(N)=O)c3cc[nH]c3n1)N(C(=O)CN(C)C)CCC2,9.27,0.09,0.97,,6.67,1.52,-0.11,1.7,9.62,1.89
COc1cccc(COc2cc(-n3cnc4ccccc43)sc2C(N)=O)c1,-7.06,0.41,4.13,8.56,1.43,1.63,-0.37,0.3,0.66,0.4
Nc1nonc1-c1nc2cnccc2n1C1CCCCC1,16.2,-1.33,0.56,-2.06,-7.26,0.47,-0.88,0.07,-0.97,-5.44
COc1cc(C=NNc2ncnc3c2cnn3Cc2ccccc2)ccc1O,-4.1,-1.23,-0.61,-5.42,-5.26,-0.58,-3.89,-6.27,-2.54,3.47
COc1cccc(-n2ncc3c(N/N=C/c4ccncc4)ncnc32)c1,9.13,3.6,12.5,5.11,5.47,4.03,3.93,2.45,3.46,7.16
Cc1cc(-c2ccco2)cc(C)c1/C=C/c1cncc(-c2nn[nH]n2)c1,3.83,1.34,1.67,1.03,1.44,0.53,-0.1,,0.89,3.25
CCn1c(-c2nonc2N)nc2c(C#CC(C)(C)O)ncc(OC[C@@H]3CCCN3)c21,98.7,0.01,0.55,0.12,0.91,1.04,0.79,-0.99,-0.58,-1.1
NS(=O)(=O)c1ccc(N/C=C2\C(=O)Nc3ccc4ncsc4c32)cc1,41.9,2.04,3.28,6.71,8.52,1.42,4.37,1.21,7.53,5.84
CCn1c(-c2nonc2N)nc2c(C#CC(C)(C)O)ncc(OCC3CCNCC3)c21,99.1,2.19,3.24,3.86,3.71,3.46,4.94,3.99,3.34,5.3
Fc1ccc(-c2ncn(C3CCNCC3)c2-c2ccnc(Oc3ccccc3)n2)cc1,3.7,1.07,1.73,3.29,1.85,7.63,2.1,2.34,6.68,2.53
NC(=O)c1sc(-n2cnc3cc(C(F)(F)F)ccc32)cc1OCc1ccccc1Br,3.62,1.03,1.9,2.62,3.63,-1.58,-0.03,-3.9,3.69,8.36
CCn1c(-c2nonc2N)nc2c(C#CCN)ncc(OCCCN)c21,2.04,-2.66,-3.17,-4.61,-4.57,-0.99,-1.85,-5.43,-9.67,
